The first assay relates to PXR:RXRa (NR concentration 270 nM, RXRa partner concentration 90 nM). Briefly: PBM binding z-score (relative to random genomic background probes); higher = stronger binding; sequences stand for … in GC…GCGATTGACAGCGTAGAATGAAGG
In outline: (§1)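 Random background probes are the reference for binding z-scores. These scores derive from regression-normalized fluorescence on custom Agilent 4×180K protein-binding microarrays incubated 1 h with ligand-free nuclear receptor dimers. Binding was detected with antibodies against each partner (one per run).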
The sequence AGTCAAAGTTCATCTAGGTAACGTATGATATGCT had a PBM binding z-score of 5.12.
In turn, GCTATTAGTAGAAAGGGCAACCGAATGATTCTCG registered a PBM binding z-score of 0.256.
On the same count and under the same terms, the value for ATCCAAAGGTCGAAGGTGAGTATACCCACCCGAA was 3.26.
The sequence TGAATGAGGTTATATGATCAGGGAACGTTGCAAA had a PBM binding z-score of 1.04.
On the same count and under the same terms, the value for CCTAGTTGGTCAGAAGGTCACACACCGGATATGA was 3.98; that for ATCTCTAGGTAAAAGTTCAGTGAATCCCGAGGAT was 2.14; that for TCGAGTAGGTTAGTTGGGGCATTCAGCCAACATA was -0.283.
Still for that read-out and setting: the value for TCTGCTAGGTCAGTTGGTCAGCTATCGAGCTGCC was 0.289; that for ACAGACAGGTGATGATGGTAACTCAGGCTATCAT was 0.234.
Same read-out and setting: to TAGCATAGGTCATTGGGCCAGTATAGTACGCATC belongs 2.87; to CCTACTTGGCCAAGGTCATTGATCAGTCAAAGCA, 3.9.
CCAGACAGGTGAGAAGGTCACTCAGCCTCGATTA returned a PBM binding z-score of 3.25.
The same measure, in the same setting: the value for ACTAGTAGTTGACTTAGGGCAACCGATACGACGC was -0.0724; that for ATCTCTAGGTAAGACTCAGTTCAGTGACGAACGC was 1.11; that for ATATATAGGTTATCGGGTCATTCAGTTTGCGCAT was 3.91.
The same measure, in the same setting: to AGTCAATGTTCACTAGGTAACGTAAGATTCAGCT belongs -0.0899; to ACTACTTGGTCAGCTGAGGTCACACACAATTCGG, 5.72.
TCTCTGAGGACACGAAAGGTCAGAGCTCGACATC yielded a PBM binding z-score of 4.09.

Another assay deals with PXR homodimer (NR concentration 270 nM). The description is as above. In outline: as §1
In turn, TCTTGTAGATCAAGCAGGTTAGGAAAGCCTGAGT showed a PBM binding z-score of 0.0817.
On the same count and under the same terms, to ATCTCTAGGTAGAGTTCAGTGAAAGATCGATAGA belongs 2.07.
The same measure, in the same setting: to GCTTGTAGAGCAAGGTTAAGAAAGACTAAGCTAA belongs -0.546.
On the same count and under the same terms, to CAAACTAGGTCAAATGTCAAAGTCGAGCCAACCA belongs 0.325.
Sequence TCATATAGGTATAGGTGAAAGTCGAACGATATGA came in with a PBM binding z-score of 0.0974.
With CAAACTAGGTCAAGAGATCAAAGTCCGCTTCCCG, the PBM binding z-score is 0.0869.
Still for that read-out and setting: to CCTGCTAGGTCAATCGTCAGCTAAAGCAGCTCGC belongs -0.551; to CGTCAAAGTTCAAGGTAACGTGACAGAAAGCAGC, 2.13; to ATCGAAACGTCGAGGTGAGTATAGAGAAAGGGAA, -0.0991.
On the same count and under the same terms, to AGCGAAAGGTCGTGAGGTGAGTATACAGAAAGGC belongs 0.0715.
In turn, CGAACTAGGGCATTGACAGGACAGTGAATAGTAA showed a PBM binding z-score of -0.0482.
For the sequence CGGACTGGGGCAAGGTTACCATAACGCACAGCCA, the PBM binding z-score is -0.28.
On the same count and under the same terms, to AGCATGAGGTTACCAAAGATCAGGGAAACGCTTG belongs 0.241; to CTAGCAAGGTGAACAAGGTCGTTGATTACTATTC, 1.4; to CTACTAAGGTGAACAAGGTCGTTGATTACTATTC, 2.35.
Still for that read-out and setting: to CGTCCAAGGTCAAAGTTCAGTGAAGAGATGACGG belongs 3.31; to TCTTGTAGATCAATAGAGGGTAAGAAAGTGCGCT, -0.0819; to ATCGAAAGGTCGTGAGGTGCGTATACAGAAAGGC, 0.197.
Same read-out and setting: the value for CCTATTAGTTGAGCATAAGGGCAACCGAAGCTCG was 0.549.
Consider TCTTGTAGATCAACAGGAGGTTAAAAAAGATCGA, for which the PBM binding z-score is -0.197.
The same measure, in the same setting: to TGAATGAGGTTAAAGTTCAGGGAACGTGGCGTCG belongs 0.746; to ATCTCTAGGTAAGACTCAATTCAGTGAAGAACGC, 0.798.
In turn, AGTCAAAGTTCATCTAGGTAACGTATGATATGCT displayed a PBM binding z-score of 7.63.
Sequence GCTATTAGTAGAAAGGGCAACCGAATGATTCTCG returned a PBM binding z-score of -0.0739.
The same measure, in the same setting: the value for ATCCAAAGGTCGAAGGTGAGTATACCCACCCGAA was 0.0246.
Same read-out and setting: the value for TGAATGAGGTTATATGATCAGGGAACGTTGCAAA was 0.00293.
The sequence CCTAGTTGGTCAGAAGGTCACACACCGGATATGA registered a PBM binding z-score of 1.29.
Still for that read-out and setting: the value for ATCTCTAGGTAAAAGTTCAGTGAATCCCGAGGAT was 1.95; that for TCGAGTAGGTTAGTTGGGGCATTCAGCCAACATA was -0.15.
TCTGCTAGGTCAGTTGGTCAGCTATCGAGCTGCC gave a PBM binding z-score of -0.818.
The same measure, in the same setting: the value for ACAGACAGGTGATGATGGTAACTCAGGCTATCAT was 0.57; that for TAGCATAGGTCATTGGGCCAGTATAGTACGCATC was -0.00464; that for CCTACTTGGCCAAGGTCATTGATCAGTCAAAGCA was 1.45.
The same measure, in the same setting: to CCAGACAGGTGAGAAGGTCACTCAGCCTCGATTA belongs 1.11; to ACTAGTAGTTGACTTAGGGCAACCGATACGACGC, -0.195.
Same read-out and setting: the value for ATCTCTAGGTAAGACTCAGTTCAGTGACGAACGC was 2.01; that for ATATATAGGTTATCGGGTCATTCAGTTTGCGCAT was 8.17; that for AGTCAATGTTCACTAGGTAACGTAAGATTCAGCT was -0.202.
Regarding ACTACTTGGTCAGCTGAGGTCACACACAATTCGG, the PBM binding z-score came out at 1.85.
TCTCTGAGGACACGAAAGGTCAGAGCTCGACATC gave a PBM binding z-score of 0.562.

The test system of a further assay is RARa:RXR (NR concentration 270 nM, RXRa partner concentration 90 nM). The assay is described as above. Summed up: as §1
The sequence TCTTGTAGATCAAGCAGGTTAGGAAAGCCTGAGT returned a PBM binding z-score of 0.204.
Still for that read-out and setting: the value for ATCTCTAGGTAGAGTTCAGTGAAAGATCGATAGA was 1.22; that for GCTTGTAGAGCAAGGTTAAGAAAGACTAAGCTAA was 0.613; that for CAAACTAGGTCAAATGTCAAAGTCGAGCCAACCA was 4.96.
TCATATAGGTATAGGTGAAAGTCGAACGATATGA displayed a PBM binding z-score of 0.665.
Still for that read-out and setting: to CAAACTAGGTCAAGAGATCAAAGTCCGCTTCCCG belongs 2.57; to CCTGCTAGGTCAATCGTCAGCTAAAGCAGCTCGC, 1.58; to CGTCAAAGTTCAAGGTAACGTGACAGAAAGCAGC, 3.56.
For the sequence ATCGAAACGTCGAGGTGAGTATAGAGAAAGGGAA, the PBM binding z-score is 0.0247.
Same read-out and setting: the value for AGCGAAAGGTCGTGAGGTGAGTATACAGAAAGGC was 3.96; that for CGAACTAGGGCATTGACAGGACAGTGAATAGTAA was -0.297; that for CGGACTGGGGCAAGGTTACCATAACGCACAGCCA was 1.03.
Still for that read-out and setting: the value for AGCATGAGGTTACCAAAGATCAGGGAAACGCTTG was 2.44.
On the same count and under the same terms, the value for CTAGCAAGGTGAACAAGGTCGTTGATTACTATTC was 1.95; that for CTACTAAGGTGAACAAGGTCGTTGATTACTATTC was 3.18.
As to CGTCCAAGGTCAAAGTTCAGTGAAGAGATGACGG, the PBM binding z-score is 8.01.
In turn, TCTTGTAGATCAATAGAGGGTAAGAAAGTGCGCT showed a PBM binding z-score of 0.841.
The same measure, in the same setting: to ATCGAAAGGTCGTGAGGTGCGTATACAGAAAGGC belongs 3.01; to CCTATTAGTTGAGCATAAGGGCAACCGAAGCTCG, 0.348.
Still for that read-out and setting: the value for TCTTGTAGATCAACAGGAGGTTAAAAAAGATCGA was 0.92.
Same read-out and setting: the value for TGAATGAGGTTAAAGTTCAGGGAACGTGGCGTCG was 6.19; that for ATCTCTAGGTAAGACTCAATTCAGTGAAGAACGC was 0.462.
AGTCAAAGTTCATCTAGGTAACGTATGATATGCT yielded a PBM binding z-score of 3.93.
Still for that read-out and setting: the value for GCTATTAGTAGAAAGGGCAACCGAATGATTCTCG was 0.703; that for ATCCAAAGGTCGAAGGTGAGTATACCCACCCGAA was 4.54; that for TGAATGAGGTTATATGATCAGGGAACGTTGCAAA was 1.77.
The same measure, in the same setting: the value for CCTAGTTGGTCAGAAGGTCACACACCGGATATGA was 4.56; that for ATCTCTAGGTAAAAGTTCAGTGAATCCCGAGGAT was 1.64.
The same measure, in the same setting: to TCGAGTAGGTTAGTTGGGGCATTCAGCCAACATA belongs 0.117; to TCTGCTAGGTCAGTTGGTCAGCTATCGAGCTGCC, 0.544; to ACAGACAGGTGATGATGGTAACTCAGGCTATCAT, 0.211.
The sequence TAGCATAGGTCATTGGGCCAGTATAGTACGCATC yielded a PBM binding z-score of 3.16.
Same read-out and setting: the value for CCTACTTGGCCAAGGTCATTGATCAGTCAAAGCA was 3.57; that for CCAGACAGGTGAGAAGGTCACTCAGCCTCGATTA was 4.09; that for ACTAGTAGTTGACTTAGGGCAACCGATACGACGC was 0.555.
Still for that read-out and setting: to ATCTCTAGGTAAGACTCAGTTCAGTGACGAACGC belongs 0.642.
ATATATAGGTTATCGGGTCATTCAGTTTGCGCAT: the PBM binding z-score was 4.26.
Still for that read-out and setting: to AGTCAATGTTCACTAGGTAACGTAAGATTCAGCT belongs -0.181.
The same measure, in the same setting: the value for ACTACTTGGTCAGCTGAGGTCACACACAATTCGG was 4.92; that for TCTCTGAGGACACGAAAGGTCAGAGCTCGACATC was 4.33.

(Values after the supplement of paper PMC6555819.)
